# From PubChem BioAssay AID652208 (Broad Institute, 2013)
# Measured potencies and affinities stand elsewhere. The source made the active and inactive calls.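 How the source made its calls: active means Loss of cell signal with fitted half-effect dose at or below twice the top valid tested dose; inconclusive means Poor fit, or flat fit from -70 to -30 percent; inactive means Half-effect above limit, rising signal, or flat within 30 percent.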
# Assay: viability loss in HEK293T cells – cell-based, cherry-picks, cytotoxicity control for HIV Vif inhibitor project, dose response (AID 652208)
# Settings: CellTiter-Glo luminescence, 24 h; series mostly up to 26 µM
row,Structure (SMILES),outcome
1,CCCCOc1cccc2c(=O)n(CC(=O)Nc3ccc4c(c3)OCCO4)ccc12,inactive
2,O=C(NNC(=O)c1cc2ccccc2oc1=O)c1ccccc1,inactive
3,CCN(C(=O)COc1ccc(C)cc1OC)c1cccc2ccccc12,inactive
4,COc1ccc(C(=O)Nc2c(Cl)cc(Cl)cc2C(=O)N2CCOCC2)cc1,inactive
5,CC(C)CN1C(=O)C(=O)N(CC(=O)c2ccc3c(c2)OCO3)C1=O,inactive
6,O=C1S/C(=C/c2ccc(N3CCOCC3)o2)C(=O)N1Cc1c(F)cccc1Cl,inactive
7,COc1cc(-c2cc(=O)c3c(O)c(OC)c(OC)cc3o2)cc(OC)c1O,inactive
8,COC(CNC(=O)C1CCN(C(=O)c2cc3oc(C)cc3n2Cc2c(F)cccc2Cl)CC1)OC,inactive
9,COc1ccc(-c2coc3cc(O)ccc3c2=O)cc1,inactive
10,O=C(COC(=O)c1ccccc1Br)NC1CCCC1,inactive
11,CCc1ccc(N2C(=O)/C(=C/c3cccs3)N(CC(=O)OC)C2=S)cc1,inactive
12,CCOC(=O)c1c(NC(=O)CCC(=O)N2CCOCC2)sc2c1CC(C)(C)OC2,inactive
13,Cc1nn(C)cc1CN(C)Cc1ccc(OCC(O)CN2CCCCC2)cc1 (stereo not drawn),inactive
14,O=S(=O)(Nn1cnnc1)c1ccccc1,inactive
15,Cc1ccc(-n2c(SCC(=O)Nc3ccc4c(c3)OCO4)nnc2-c2cccs2)cc1,inactive
16,Cc1cc(/C=C2\NC(=S)N(C)C2=O)ccc1N1CCCC1,inactive
17,CCC1=Nc2cc(C(=O)NCc3ccco3)ccc2Sc2ccc(C)cc21,inactive
18,COc1ccc(C(=O)NC2CC3CCCC(C2)N3Cc2ccccc2)cc1OC (stereo not drawn),inactive
19,CCOc1ccc(Nc2nc3c(C)cccc3cc2C#N)cc1,inactive

row,Structure (SMILES),outcome
1,COc1cccc(-c2cc(NC=O)c3ncc(-c4cc(OC)c(OC)c(OC)c4)n3c2)c1,inactive
2,Cc1ccnc(SCC(=O)n2c3c(c4ccccc42)CC(C)CC3)n1 (stereo not drawn),inactive
3,Cc1ccc(S(=O)(=O)NC(=O)Nn2c(C)nnc2C)cc1,inactive
4,O=C(c1ccc2c(c1)OCO2)N(CC1CCCO1)C1(C(=O)NC2CCCC2)CCCCC1 (stereo not drawn),inactive
5,COc1cc(-c2cnc3c(NC=O)cc(-c4ccccc4)cn23)cc(OC)c1OC,inactive
6,CSc1ccc(CN(C)CC(=O)NCCc2ccccc2)cc1,inactive
7,Cc1ccc(NC(=O)/C=C/c2ccco2)nc1,inactive
8,CC(OC(=O)c1c[nH]c2ccccc12)C(=O)N1CCCC1 (stereo not drawn),inactive
9,COCc1cc(C)nc(SCC(=O)Nc2cccc3cccnc23)c1C#N,inactive
10,COc1cc(/C=C/C(=O)O)ccc1S(=O)(=O)N1CCCc2ccccc21,inactive
11,CCOc1ccc2nc(NS(=O)(=O)Cc3ccccc3)sc2c1,inactive
12,CCc1ccc(S(=O)(=O)Nc2ccc(-c3ccc4nnc(C)n4n3)cc2)s1,inactive
13,CCOC(=O)c1c(C)[nH]c(-c2csc(N)n2)c1C,inactive
14,O=C(c1ccc(Cl)c(Cl)c1)N(Cc1ccco1)c1ccc(O)cc1,inactive
15,COc1ccc(CC(NC(C)=O)C(=O)NC2CCN(C(=O)c3ccccc3F)CC2)cc1 (stereo not drawn),inactive
16,COc1cc(NC(=O)c2ccc(C)cc2C)ccc1NC(=O)c1cccs1,inactive
17,Cc1c(NC(=O)c2cc3ccccc3oc2=O)c(=O)n(-c2ccccc2)n1C,inactive
18,COc1ccc(NC(=O)Cn2nnc(C(=O)Nc3ccccc3C)c2N)cc1,inactive
19,Cc1cccc2cc(COC(=O)c3ccco3)c(=O)[nH]c12,inactive
